Records with an inconclusive call do not appear. Where a call stands in place of a potency, no number is given. Values without a mark were called inactive. Activity calls are given as the source filed them. The call rests on the fitted dose curve; in most records, active means well fitted cell-killing curve with a large enough effect in the repeat runs; inconclusive means weak or mixed curves, or effect the other way; inactive means flat fitted curve, though single readings scatter.

One experiment in a line: cAMP Responsive Elements (CRE) small molecule antagonists, cell-based qHTS assay: qHTS cell viability counter screen (AID 2060913). Further: nearly all actives have a fitted effect of over 40% in size. The settings on record: CRE-bla HEK293T viability, CellTiter-Glo luminescence, 5 h; series mostly up to 92.4 µM. The method in brief: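 CRE-bla HEK293T cells (2,000/well, 18 h) given compound plus NKH477 0.25 uM final for 3 h at 37C; viability counter-screen by CellTiter-Glo luminescence in same wells after 30 min.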
A general note: In qHTS, concentration-response curves come from the screen itself.
As to `ClC(Br)Br`, the Potency result is “inactive”.

Regarding `CNC(=S)S`, the Potency entry was “inactive”.

As for `CSSC`, the Potency entry is “inactive”.

With `CC(C)NCC(O)c1ccc([N+](=O)[O-])cc1` (stereo not given), the Potency entry was “inactive”.

Take `O=C(O)c1ccccn1`: the Potency result is “inactive”.

For the molecule `CCOP(=O)(OCC)OCC`, the Potency result is “inactive”.

As for `c1ccc2c(c1)CCCC2`, the Potency entry is “inactive”.

In the case of `Cc1ccc2ccccc2c1`, the Potency entry was “inactive”.

Regarding `O=C(NC(=O)c1c(F)cccc1F)Nc1cc(Cl)c(Oc2ncc(C(F)(F)F)cc2Cl)c(Cl)c1`, the Potency entry is “inactive”.

Turning to `c1ccoc1`, the Potency result was “inactive”.

For the molecule `CCCCS(=O)(=O)Cl`, the Potency entry is “inactive”.

Turning to `C[CH2][Hg][N]1C(=O)C2C(C1=O)C1(Cl)C(Cl)=C(Cl)C2(Cl)C1(Cl)Cl` (stereo not given), the viability change, negative = cytotoxic was -25.3% [at 18.9 µM].

On to `CCCC[N+]1(C)CCCC1` (tested in a mixture with another compound), for which the Potency entry was “inactive”.

On to `CCC(Cl)CCl` (stereo not given), for which the Potency result is “inactive”.

In the case of `CNc1cnn(-c2cccc(C(F)(F)F)c2)c(=O)c1Cl`, the Potency entry is “inactive”.

`CN(C)CCc1c[nH]c2ccc(O)cc12`: the Potency entry was “inactive”.

For `Cc1ccc([N+](=O)[O-])cc1`, the Potency result was “inactive”.

With `Cc1ccc(OP(=O)(Oc2ccccc2)Oc2ccccc2)cc1`, the Potency result was “inactive”.

Take `O=C1c2ccccc2C(=O)c2ccccc21`: the viability change, negative = cytotoxic is 7.37% [at 18.9 µM].

Consider `Cc1cc(-c2cc(C)c(N)c(C)c2)cc(C)c1N`, for which the Potency result is “inactive”.

Turning to `CC(C)c1cccc(C(C)C)c1O`, the Potency result is “inactive”.

On to `CCCCCCCCCCCCCl`, for which the Potency entry was “inactive”.

On to `CCCCOC(C)=O`, for which the Potency entry is “inactive”.

Take `CC1(C)[C@H](/C=C2\CCSC2=O)[C@@H]1C(=O)OCc1coc(Cc2ccccc2)c1`: the Potency entry is “inactive”.

For `Oc1ccc(-c2ccccc2)cc1`, the Potency result was “inactive”.

As for `O=C(Cc1ccccc1)OCc1ccccc1`, the Potency entry was “inactive”.

As for `O=C(Cc1ccccc1)OCCc1ccccc1`, the Potency entry is “inactive”.

Take `CCCCCCCCCCCCCCCl`: the Potency entry was “inactive”.

As to `C[N+](C)(C)CCCl`, the Potency entry was “inactive”.

For `CCN[C@H](C)Cc1cccc(C(F)(F)F)c1`, the Potency result was “inactive”.

As to `O=C(O)C(F)(F)C(F)(F)C(F)(F)C(F)(F)C(F)(F)C(F)(F)C(F)(F)F`, the Potency entry is “inactive”.

For the molecule `CC(C)=CC1C(C(=O)OCc2cccc(Oc3ccccc3)c2)C1(C)C` (stereo not given), the Potency entry is “inactive”.

`O=C(Cl)CCl`: the Potency result was “inactive”.

For the molecule `CCN(CC)C(=O)Cl`, the Potency result was “inactive”.

On to `COc1cc(CC(C)N)cc2c1OCO2` (stereo not given), for which the Potency result is “inactive”.

Regarding `[O-][Cl+2]([O-])O`, the Potency entry was “inactive”.

Consider `O=S(=O)(O)C(F)(F)C(F)(F)C(F)(F)C(F)(F)F`, for which the Potency result is “inactive”.

`O=C1CCCO1`: the Potency entry was “inactive”.

Regarding `C=CC(=O)OCCN(C)C`, the Potency entry was “inactive”.

`Cc1ccc(-c2nc3ccc(C)cn3c2CC(=O)N(C)C)cc1`: the Potency result is “inactive”.

The nature of another experiment: cAMP Responsive Elements (CRE) small molecule agonists, cell-based qHTS assay: qHTS cell viability counter screen (AID 2060914). Further: nearly all actives have a fitted effect of over 50% in size. To be noted: CRE-bla HEK293T viability, CellTiter-Glo luminescence, 5 h; series mostly up to 92.4 µM. The method, boiled down: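 Luminescence read-out (CellTiter-Glo, 30 min RT) of ATP-based viability in CRE-bla HEK 293T cells, run in the same wells as the β-lactamase reporter assay after 3 h compound treatment at 37 °C.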
As to `ClC(Br)Br`, the Potency result was “inactive”.

Regarding `CNC(=S)S`, the Potency result was “inactive”.

Take `CSSC`: the Potency result was “inactive”.

With `CC(C)NCC(O)c1ccc([N+](=O)[O-])cc1` (stereo not given), the Potency result was “inactive”.

Consider `O=C(O)c1ccccn1`, for which the Potency entry is “inactive”.

As to `CCOP(=O)(OCC)OCC`, the Potency entry was “inactive”.

Turning to `c1ccc2c(c1)CCCC2`, the Potency result was “inactive”.

Regarding `Cc1ccc2ccccc2c1`, the Potency result is “inactive”.

`O=C(NC(=O)c1c(F)cccc1F)Nc1cc(Cl)c(Oc2ncc(C(F)(F)F)cc2Cl)c(Cl)c1`: the Potency result is “inactive”.

Regarding `c1ccoc1`, the Potency result was “inactive”.

With `CCCCS(=O)(=O)Cl`, the Potency result is “inactive”.

`C[CH2][Hg][N]1C(=O)C2C(C1=O)C1(Cl)C(Cl)=C(Cl)C2(Cl)C1(Cl)Cl` (stereo not given): the activity change, negative = cytotoxicity is 14.8% [at 18.9 µM].

Take `CCCC[N+]1(C)CCCC1` (tested in a mixture with another compound): the Potency entry is “inactive”.

Consider `CCC(Cl)CCl` (stereo not given), for which the Potency entry is “inactive”.

Consider `CNc1cnn(-c2cccc(C(F)(F)F)c2)c(=O)c1Cl`, for which the Potency entry was “inactive”.

Take `CN(C)CCc1c[nH]c2ccc(O)cc12`: the Potency result is “inactive”.

`Cc1ccc([N+](=O)[O-])cc1`: the Potency result was “inactive”.

Take `Cc1ccc(OP(=O)(Oc2ccccc2)Oc2ccccc2)cc1`: the Potency entry was “inactive”.

For the molecule `O=C1c2ccccc2C(=O)c2ccccc21`, the activity change, negative = cytotoxicity was 0.739% [at 18.9 µM].

In the case of `Cc1cc(-c2cc(C)c(N)c(C)c2)cc(C)c1N`, the Potency entry was “inactive”.

For the molecule `CC(C)c1cccc(C(C)C)c1O`, the Potency entry was “inactive”.

As to `CCCCCCCCCCCCCl`, the Potency entry is “inactive”.

Consider `CCCCOC(C)=O`, for which the Potency entry was “inactive”.

In the case of `CC1(C)[C@H](/C=C2\CCSC2=O)[C@@H]1C(=O)OCc1coc(Cc2ccccc2)c1`, the Potency result was “inactive”.

Regarding `Oc1ccc(-c2ccccc2)cc1`, the Potency entry is “inactive”.

Consider `O=C(Cc1ccccc1)OCc1ccccc1`, for which the Potency result was “inactive”.

Take `O=C(Cc1ccccc1)OCCc1ccccc1`: the Potency entry is “inactive”.

Turning to `CCCCCCCCCCCCCCCl`, the Potency result is “inactive”.

For the molecule `C[N+](C)(C)CCCl`, the Potency result is “inactive”.

With `CCN[C@H](C)Cc1cccc(C(F)(F)F)c1`, the Potency result was “inactive”.

In the case of `O=C(O)C(F)(F)C(F)(F)C(F)(F)C(F)(F)C(F)(F)C(F)(F)C(F)(F)F`, the Potency result was “inactive”.

Turning to `CC(C)=CC1C(C(=O)OCc2cccc(Oc3ccccc3)c2)C1(C)C` (stereo not given), the Potency result was “inactive”.

As for `O=C(Cl)CCl`, the Potency entry was “inactive”.

Regarding `CCN(CC)C(=O)Cl`, the Potency entry is “inactive”.

Regarding `COc1cc(CC(C)N)cc2c1OCO2` (stereo not given), the Potency result is “inactive”.

For `[O-][Cl+2]([O-])O`, the Potency entry is “inactive”.

As to `O=S(=O)(O)C(F)(F)C(F)(F)C(F)(F)C(F)(F)F`, the Potency result was “inactive”.

As to `O=C1CCCO1`, the Potency entry was “inactive”.

For `C=CC(=O)OCCN(C)C`, the Potency entry is “inactive”.

On to `Cc1ccc(-c2nc3ccc(C)cn3c2CC(=O)N(C)C)cc1`, for which the Potency entry was “inactive”.

(Values after PubChem BioAssay (Tox21).)
